PubChem BioAssay (NCATS)
Results filed as inconclusive are left out. Values without a mark were called inactive. The source made the active and inactive calls. Calls follow the shape of the dose curve; as a rule, active = well fitted curve in the direction sought with a large enough effect; inconclusive = small, poorly fitted or top-dose-only effect, or another doubt; inactive = no such curve, though single readings can be large; an effect the other way counts as inactive or inconclusive.
% is scaled to controls: 0 for no effect and ±100 for the full control effect.
Also: nearly all actives have a fitted effect of over 70% in size.

Assay: Primary qHTS for inhibitors of nuclear receptor binding SET domain protein 2 (NSD2) in an isogenic RCH-ACV NSD2 p.E1099K mutant (9B) (AID 1645876)
Conditions: RCH-ACV NSD2 E1099K (9B) viability, CellTiter-Glo, 72 h; series mostly up to 44.9 µM; activity change, negative = viability loss: at the top concentration
For COc1ccc(CCC(=O)c2c(O)cc(O[C@@H]3O[C@H](CO)[C@@H](O)[C@H](O)[C@H]3O[C@@H]3O[C@@H](C)[C@H](O)[C@@H](O)[C@H]3O)cc2O)cc1O, the “activity change, negative = viability loss” value was -0.0635%. For C=C1CCC2C(C)(C(=O)OC)CCCC2(C)C1CCC1=CCOC1=O (stereo not drawn), the “activity change, negative = viability loss” value was -21.6%. In the case of CC(=O)OC/C(=C/C(=O)O)CC[C@@H]1C(C)=CC(=O)[C@@H]2C(C)(C)CCC[C@@]12C, the “activity change, negative = viability loss” value is reported as -18.6%. For CC1=C2CC(=O)C(C)CC/C=C(\C)CC2OC1=O (stereo not drawn), the “activity change, negative = viability loss” value was -2.96%. For C/C=C/C1OC2=C(C(=O)OC2(C)O)C(O)C1O (stereo not drawn), the “activity change, negative = viability loss” value was -11.6%. With COc1cc(/C=C/c2ccccc2)c(C(=O)O)c(O)c1CC=C(C)C the “activity change, negative = viability loss” value was -22.7%. For CC1(C)CCC[C@@]2(C)[C@H]1[C@H](O)C=C(CO)[C@]2(O)CO, the “outcome” value was “inactive”.

Assay: Primary qHTS for inhibitors of nuclear receptor binding SET domain protein 2 (NSD2) in an RCH-ACV wild type WT cells (2C) (AID 1645877)
Conditions: RCH-ACV (leukaemia line) NSD2 WT (2C) viability, CellTiter-Glo, 72 h; series mostly up to 44.9 µM; activity change, negative = cell killing: at the top concentration
In the case of C/C(=C\C1CCC(C)C2CCC3(C)OC123)C(=O)O (stereo not drawn), the “activity change, negative = cell killing” value is reported as 2.73%. In the case of C=CC(C)(O)CC/C=C(\C)C(=O)O[C@@H]1[C@@H](O)[C@H](OC(C)(C=C)CC/C=C(\C)C(=O)O[C@@H]2O[C@H](CO)[C@@H](O)[C@H](O)[C@H]2O)O[C@H](CO)[C@H]1OC(=O)/C(C)=C/CCC(C)(O)C=C (stereo partly drawn), the activity change, negative = cell killing is reported as -2.41% [at 9.23 µM]. With O=C(/C=C/c1ccccc1)OC[C@H]1O[C@@H](OC(=O)c2cc(O)c(O)c(O)c2)[C@H](O)[C@@H](O)[C@@H]1O the “activity change, negative = cell killing” value was 2.24% [at 17.3 µM]. For Cc1c(O)cc2c(c1O)COC1(O)CCCOC21 (stereo not drawn), the “outcome” value was “inactive”. For CC1CC2(O)OC(=O)C3=C2C(CCC3)[C@@]12C[C@@H](c1ccoc1)OC2=O (stereo partly drawn), the “activity change, negative = cell killing” value was -29.8%. With CC(C/C=C/C(C)(C)O)C1CCC(C)(O)C(O)C1 (stereo not drawn) the “outcome” value was “inactive”. With COc1c(C)c(OCC(O)C(C)(C)O)cc2c1CNC2=O (stereo not drawn) the “activity change, negative = cell killing” value was -10.1%. For COc1cc(/C=C/C(=O)O[C@@H]2C[C@](O)(C(=O)O)C[C@@H](O)[C@H]2O)ccc1O, the “activity change, negative = cell killing” value was 0.164%. For C/C(CO)=C1/CCC23COC(C2)C(O)(C(=O)O)CCC13 (stereo not drawn), the “activity change, negative = cell killing” value was -11.5%. In the case of CC1(C)C2CC[C@]3(C)C(C(=O)C=C4[C@H]5C[C@@](C)(C(=O)O)CC[C@]5(C)CC[C@]43C)[C@@]2(C)CC[C@@H]1O (stereo partly drawn), the “activity change, negative = cell killing” value is reported as -8.28% [at 17.3 µM]. In the case of C=C1CCC[C@]2(C)CC[C@@](O)(C(=C)C(=O)O)C[C@@H]12, the “activity change, negative = cell killing” value is reported as -27.3%. For C=C[C@H]1[C@H](O[C@@H]2O[C@H](CO)[C@@H](O)[C@H](OC(=O)/C=C/c3ccc(O)c(OC)c3)[C@H]2O)OC=C2C(=O)OCC[C@]21O, the “activity change, negative = cell killing” value was 2.11% [at 17.3 µM]. In the case of CC(C)=CCC[C@](C)(O[C@@H]1O[C@H](CO[C@@H]2OC[C@H](O)[C@H](O)[C@H]2O)[C@@H](O)[C@H](O)[C@H]1O)[C@H]1CC[C@]2(C)[C@@H]1[C@H](O)C[C@@H]1[C@@]3(C)CC[C@H](O[C@@H]4O[C@H](CO)[C@@H](O)[C@H](O)[C@H]4O[C@@H]4O[C@H](CO)[C@@H](O)[C@H](O)[C@H]4O)C(C)(C)[C@@H]3CC[C@]12C, the “outcome” value is reported as “inactive [at 17.3 µM]”. In the case of C[C@]1(OC(=O)/C=C\c2ccc(O)cc2)C[C@@H](O)[C@]2(O)C=CO[C@@H](O[C@@H]3O[C@H](CO)[C@@H](O)[C@H](O)[C@H]3O)C12 (stereo partly drawn), the “activity change, negative = cell killing” value is reported as -17.3% [at 17.3 µM]. In the case of O=C(O)CCc1cc2ccoc2cc1O[C@@H]1O[C@H](CO)[C@@H](O)[C@H](O)[C@H]1O, the “activity change, negative = cell killing” value is reported as 1.02%. In the case of COC(=O)C1C(O)CCC2CN3CCc4c([nH]c5ccccc45)C3CC21 (stereo not drawn), the “activity change, negative = cell killing” value is reported as -5.58%. For CCc1nnc(NS(=O)(=O)c2ccc(NC(=S)NC(=O)/C=C/c3ccc(F)cc3)cc2)s1, the “outcome” value was “inactive”. In the case of COC(=O)C1=COC(OC2OC(CO)C(O)C(O)C2O)C2C(COC(=O)/C=C/c3ccc(O)cc3)C(O)C(O)C12 (stereo not drawn), the “activity change, negative = cell killing” value is reported as -1.2% [at 17.3 µM]. For O=C(O)CCc1ccc(NCc2cccc3c2CCCN3CCOc2ccccc2)cc1F, the “activity change, negative = cell killing” value was -10.8%. With O=C(O)CC1(O)C(=O)Nc2ccccc21 (stereo not drawn) the “activity change, negative = cell killing” value was -0.374% [at 91.9 µM]. With C/C(=C\CCC1(C)C2CC3C(C2)C31C)C(=O)O (stereo not drawn) the “activity change, negative = cell killing” value was -8.2%. With C=CC(C)(O)CC/C=C(\C)COC1O[C@H](CO)[C@@H](O)[C@H](O)[C@H]1O (stereo partly drawn) the “activity change, negative = cell killing” value was -26.3%. With C=C[C@H]1[C@H](O[C@@H]2O[C@H](CO)[C@@H](O)[C@H](O)[C@H]2O)OC=C(C(=O)OC)[C@H]1CCO the “activity change, negative = cell killing” value was 1.96%. With C=C1CC[C@@H]2[C@@](C)(CO[C@@H]3O[C@H](CO)[C@@H](O)[C@H](O)[C@H]3O)[C@H](O)CC[C@@]2(C)[C@@H]1CC/C(C)=C/CO[C@@H]1O[C@H](CO)[C@@H](O)[C@H](O)[C@H]1O the “activity change, negative = cell killing” value was -17% [at 17.3 µM]. With COc1c(-c2ccc(O)cc2)cc(OC)c2c1oc1cc(O)c(OC3OC(CO)C(O)C3O)cc12 (stereo not drawn) the “activity change, negative = cell killing” value was -18.8% [at 17.3 µM]. In the case of C=C1CC2C3(C)C=CC(=O)OC(C)(C)C3CC(OC(C)=O)C2(C)C2C(=O)OC(C)C(=O)C12C (stereo not drawn), the “outcome” value is reported as “inactive [at 17.3 µM]”.
